Ten compounds from PubChem BioAssay (NCATS) can be followed below.

Where “and” joins values, the source holds several entries; their conditions need not be identical. Equal values may be shown once. Records with an inconclusive call do not appear. Calls of active or inactive are those of the source. Unless noted, the call rests on the fitted dose curve; in most records, active means well fitted curve in the direction sought with a large enough effect; inconclusive means small, poorly fitted or top-dose-only effect, or another doubt; inactive means no such curve, though single readings can be large; an effect the other way counts as inactive or inconclusive. Some results are limits rather than exact numbers.

In experiment [1] the target is Cytochrome P450 3A4 (Homo sapiens) (UniProt P08684). The experiment is described as follows: qHTS Assay for Inhibitors and Substrates of Cytochrome P450 3A4 (AID 884). Further: nearly all actives have a fitted effect of over 50% in size. Further: potency means the concentration at half of the fitted maximal effect. On activity change, negative = inhibition: on the % scale 0 is the no-effect control and ±100 the full control effect. In outline: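 Luminescent readout of luciferin produced by CYP3A4 (20 nM) dealkylation of Luciferin-PPXE, 25 uM (its KM). NADPH-driven reaction ran 60 min at RT after 10 min compound preincubation; data scaled to 57 uM ketoconazole as 100% inhibition.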
Chain of Cytochrome P450 3A4 (Homo sapiens) (P08684 whole entry, looked up): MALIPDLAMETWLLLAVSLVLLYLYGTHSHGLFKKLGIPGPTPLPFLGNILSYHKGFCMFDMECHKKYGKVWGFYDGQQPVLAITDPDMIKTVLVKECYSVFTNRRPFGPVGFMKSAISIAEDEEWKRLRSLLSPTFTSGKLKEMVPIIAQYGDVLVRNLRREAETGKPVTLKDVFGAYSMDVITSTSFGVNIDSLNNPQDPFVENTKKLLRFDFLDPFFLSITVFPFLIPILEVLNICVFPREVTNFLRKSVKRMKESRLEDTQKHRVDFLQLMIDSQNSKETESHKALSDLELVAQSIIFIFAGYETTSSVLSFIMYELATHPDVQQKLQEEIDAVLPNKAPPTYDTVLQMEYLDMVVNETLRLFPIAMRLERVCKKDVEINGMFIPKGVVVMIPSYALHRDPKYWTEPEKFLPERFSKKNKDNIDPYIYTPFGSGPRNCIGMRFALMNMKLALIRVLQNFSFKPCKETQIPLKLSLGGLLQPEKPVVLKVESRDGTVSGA
For orientation: Quantitative high-throughput screening tests each substance at several concentrations.

A short description of experiment [2]: Cell Viability - BJ (AID 421; calls by dose curve;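 further: potency means the concentration at half of the fitted maximal effect; cells exposed to compound for 40 hours at 37 °C before readout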). The note with it: BJ fibroblast viability, qHTS. An outline of the steps: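 Normal human BJ foreskin fibroblasts, 1500/well in complete medium, treated 40 hr at 37 °C. Cellular ATP by CellTiter-Glo luminescence; normalized to DMSO and 100 uM tamoxifen, AC50 from Hill fit.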
Experiment [3] is described as follows: Cell Viability - HepG2 (AID 433; calls by dose curve;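 further: potency means the concentration at half of the fitted maximal effect; potency for ATP loss meaning cytotoxicity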). The conditions noted are these: qHTS. In outline: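 Cytotoxicity read as ATP loss (CellTiter-Glo luminescence) after 40 hr compound exposure of HepG2, 1500 cells/well, 37 °C. AC50 by Hill equation; 0% set by DMSO, 100% inhibition by 100 uM tamoxifen.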
The nature of experiment [4]: Cell Viability - MRC5 (AID 434; calls by dose curve;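 further: potency means the concentration at half of the fitted maximal effect; cells exposed to compound for 40 hours at 37 °C; potency reflects cytotoxicity seen as loss of intracellular ATP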). The conditions noted are these: MRC5 lung fibroblast viability, qHTS. An outline of the steps:
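Decrease in intracellular ATP, quantified by luciferase light output, reflects compound toxicity toward MRC5 cells exposed for 40 hr in complete culture medium. Concentration-response curves, scaled between DMSO and 100 uM tamoxifen, gave AC50 values.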

Experiment [5] in a line: Cell Viability - HUV-EC-C (AID 542). Further: on the % scale 0 is the no-effect control and ±100 the full control effect; nearly all actives have a fitted effect of over 35% in size. An outline of the steps: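 Concentration-dependent ATP loss in HUV-EC-C cells is the measure. Exposure lasts 40 hr at 37 °C; luminescence follows CellTiter-Glo addition, and Hill fits give AC50.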
Experiment [6] in a line: Cellular Toxicity (caspase-3) Jurkat (AID 655).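 Further: cells exposed to compound for 16 h at 37 °C before reading.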 The note with it: Jurkat caspase-3 activation, luminescence; caspase-3 activation: at 92.2 µM (top of the series), DMSO = 0%, tamoxifen = 100%. In outline:
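Luminescent Caspase-Glo 3/7 read-out (20 min, room temperature) after 16 h compound treatment at 37 C of 5000 Jurkat cells per well. AC50 derived by Hill-equation fitting, scaled between DMSO basal and 100 uM tamoxifen stimulation.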

Experiment [7] in a line: Cellular Toxicity (caspase-3) H-4-II-E (AID 663).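 Further: cells exposed to compound for 16 hr before readout.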 The note with it: Potency: caspase-3 activation. In outline: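 Caspase 3/7 activation measured in H-4-II-E cells in complete culture medium after 16 hr treatment at 37 °C, using luciferase-coupled substrate readout; AC50 values come from Hill-equation fits of normalized concentration-response data.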
The nature of experiment [8]: Cellular Toxicity (caspase-3) NIH 3T3 (AID 666).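 Further: caspase signal read after 16 h compound exposure; 0% = DMSO basal and 100% = 100 µM tamoxifen stimulation.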 An outline of the steps:
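Activity: caspase-3/7 induction, NIH 3T3 cells, 16 hr treatment at 37°C, luminescent Caspase-Glo detection; AC50 via Hill equation.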

A short description of experiment [9]: MultiTox-Fluor Cytotoxicity Assay - LYMP1-001 - Dead Cells (AID 946).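 Further: 0% = DMSO and 100% = tetraoctylammonium bromide.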 In outline:
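LYMP1-001 lymphoblastoid cells (2500/well) treated 16 h at 37 C. Dead-cell protease cleavage of bis-AAF-R110 read at Ex/Em 485/520. Normalized to DMSO and 15 uM tetraoctylammonium bromide; AC50 from Hill fits.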

A short description of experiment [10]: Cell Viability - LYMP1-002 - Assay at 16 hr (AID 948).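 Further: 0% = DMSO alone and full effect = 92 µM tetraoctylammonium bromide.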 An outline of the steps: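 ATP luminescence (CellTiter-Glo) was measured after 16 hr compound exposure at 37 C of 2500 lymphoblastoid LYMP1-002 cells per well. Concentration-response curves were fitted with the Hill equation to give AC50.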
A short description of experiment [11]: MultiTox-Fluor Cytotoxicity Assay - LYMP1-002 - Live Cells (AID 955). Further: on the % scale 0 is the no-effect control and ±100 the full control effect. An outline of the steps: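 In this qHTS viability format, lymphoblastoid cells (LYMP1-002, human) received compound for 16 hr at 37 C. Fluorogenic GF-AFC cleavage by viable cells was detected at 405/510 nm after 1 h at room temperature.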
A short description of experiment [12]: MultiTox-Fluor Cytotoxicity Assay - LYMP1-002 - Dead Cells (AID 960).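 Further: 0% = DMSO and 100% = tetraoctylammonium bromide; nearly all actives have a fitted effect of over 60% in size.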 An outline of the steps: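 Concentration-dependent increases in membrane-leaked protease activity are quantified in LYMP1-002 cells after 16 hr treatment; values are normalized against DMSO and tetraoctylammonium bromide (15 uM) controls and AC50 derived by Hill modeling.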
The nature of experiment [13]: MultiTox-Fluor Cytotoxicity Assay - LYMP1-003 - Dead Cells (AID 961).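 Further: 0% = DMSO and 100% = tetraoctylammonium bromide; nearly all actives have a fitted effect of over 70% in size.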 An outline of the steps: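 LYMP1-003 human lymphoblastoid cells (2500/well) exposed to compound 16 h at 37 C in complete medium; dead-cell protease read with bis-AAF-R110 fluorescence (Ex/Em 485/520) after 60 min at room temperature. Normalized to DMSO and 15 uM tetraoctylammonium bromide; AC50 from Hill fit.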

Experiment [14] is described as follows: MultiTox-Fluor Cytotoxicity Assay - LYMP1-003 - Live Cells (AID 962).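 Further: 0% = DMSO only and full loss = 92 µM tetraoctylammonium bromide; cytotoxic hits lower the live-cell protease signal.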 In outline:
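Human lymphoblastoid line LYMP1-003 in complete culture medium, treated 16 hr with titrated compounds. Viable cells quantified via cell-permeant GF-AFC substrate fluorescence; AC50 derived by Hill fitting.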

Experiment [15] is described as follows: Cell Viability - LYMP2-018 (AID 985).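 Further: compound exposure lasted 24 hr at 37 °C; plate controls were DMSO only for no effect and tetraoctylammonium bromide at 92 µM for full effect; nearly all actives have a fitted effect of over 50% in size.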 An outline of the steps: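 In this qHTS viability assay, cells are treated for 24 hr and cellular ATP is quantified by luciferase-based luminescence, with tetraoctylammonium bromide as positive control.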
Experiment [16] can be described thus: Cell Viability - LYMP1-002 - Assay at 24 hr (AID 993). Further: on the % scale 0 is the no-effect control and ±100 the full control effect. An outline of the steps: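 Viability was judged from intracellular ATP using a luciferase read-out, following a 24-hour compound incubation at 37 C of lymphoblastoid cells seeded at 2500 per well. Concentration-response data were fitted to the Hill equation for AC50.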
Experiment [17] is described as follows: qHTS assay for small molecule antagonists of retinoid X receptor alpha signaling (AID 588546; active means well fitted inhibition curve with a large enough effect in the signal ratio, with a control signal flat, not every such curve was filed as active; the % refers to the signal ratio;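 further: cells stimulated with 9-cis-retinoic acid as agonist; on the % scale 0 is the no-effect control and ±100 the full control effect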). The note with it: HEK293T RXRa-UAS-bla, beta-lactamase ratio, antagonist mode; measured here: W530 green channel, cytotoxicity proxy. In outline: (§1)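 Beta-lactamase reporter inhibition, read as CCF4 fluorescence ratio (ex 405, em 460/530 nm) after 2 h at RT. HEK293T UAS-bla cells, 2500/well, were stimulated with 9-cis-RA at 500 or 100 nM final alongside test compound for 18 h at 37 C.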

For experiment [18], the target named is Retinoic acid receptor RXR-alpha (Homo sapiens) (UniProt P19793). Described as above. The conditions noted are these: HEK293T RXRa-UAS-bla, beta-lactamase ratio, antagonist mode. In outline: as §1
Chain of Retinoic acid receptor RXR-alpha (Homo sapiens) (P19793 whole entry, looked up): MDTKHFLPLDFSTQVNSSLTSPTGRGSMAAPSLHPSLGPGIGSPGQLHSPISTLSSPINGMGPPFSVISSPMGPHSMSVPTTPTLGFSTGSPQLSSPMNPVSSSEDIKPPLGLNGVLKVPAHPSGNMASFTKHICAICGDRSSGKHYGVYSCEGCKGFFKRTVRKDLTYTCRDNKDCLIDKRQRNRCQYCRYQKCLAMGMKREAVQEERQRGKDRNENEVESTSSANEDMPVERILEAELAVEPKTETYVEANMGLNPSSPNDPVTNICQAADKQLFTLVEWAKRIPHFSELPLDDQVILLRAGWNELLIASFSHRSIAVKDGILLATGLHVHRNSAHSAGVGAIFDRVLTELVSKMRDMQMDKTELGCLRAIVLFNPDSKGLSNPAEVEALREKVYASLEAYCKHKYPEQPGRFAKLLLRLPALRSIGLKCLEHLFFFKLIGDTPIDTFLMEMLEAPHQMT
Experiment [19] is described as follows: qHTS assay for small molecule disruptors of the mitochondrial membrane potential - 5 hr assay (AID 651755; calls by dose curve; further: nearly all actives have a fitted effect of over 40% in size; further: potency means the concentration at half of the fitted maximal effect). In outline:
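Seed HepG2 overnight, add compound, incubate 5 hr at 37C and 5% CO2, stain 30 min with Mito-MPS, then measure monomer (490/535 nm) and aggregate (540/590 nm) fluorescence.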

A short description of experiment [20]: qHTS assay for cell viability of HEK293 cells (AID 743288). Further: on the % scale 0 is the no-effect control and ±100 the full control effect; nearly all actives have a fitted effect of over 50% in size. The note with it: ATP luminescence (CellTiter-Glo), 18 h; max response: stronger effect = lower value. An outline of the steps: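 Readout is luciferase-coupled ATP content (CellTiter-Glo luminescence, 30 min room temperature) as a measure of metabolically competent cells. Parental HEK293 cells were plated 5 h or more before compound addition, then treated 18 h at 37 C.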

As to `COc1cc2nc(N3CCN(C(=O)OCc4ccccc4)[C@H](C(=O)NC(C)(C)C)C3)nc(N)c2cc1OC`, the Potency in experiment [1] is 3.98 µM (active).
For `CCNC(=S)NCC`, the Potency in experiment [2], in [3] and in [4] was > 92 µM (inactive) each time. Moreover, the Potency entry in [5], in experiment [6], in experiment [7], in [9], in [10] and in [12] was “inactive” in each case. Besides, the Potency result in experiment [13], in [14], in experiment [15], in [16] and in [19] was “inactive” each time. Also, the outcome in experiment [8] and in experiment [11] was inactive. The max response in experiment [17] is -3.33%; in [18], 14.7% (inactive); in experiment [20], -6.53% (inactive).
On to `CC(=O)OC1CC(C)OC(C)O1` (configuration not stated), for which the Potency in experiment [2], in [3] and in [4] was > 92 µM (inactive) in each case. Further, the Potency result in experiment [5], in experiment [6], in experiment [7], in [1], in experiment [9] and in experiment [10] was “inactive” each time. For the same compound, the Potency result in experiment [12], in experiment [13], in [14], in experiment [15], in experiment [16] and in experiment [19] was “inactive” each time. In addition, the result in [8] and in experiment [11] was inactive. Moreover, the max response was 1.48% and -10.6% in experiment [17]; 6% (inactive) and 5.73% (inactive) in experiment [18]; -1.36% (inactive) and -5.57% (inactive) in [20].
With `C[C@@H](CN1CCC(Cc2ccccc2)CC1)[C@H](O)c1ccc(O)cc1`, the Potency result in experiment [1] is “inactive”.
Take `COC(=O)[C@](C)(N)Cc1ccc(O)cc1`: the Potency result in [1] was “inactive”.
With `O[C@H](CN1CCN(c2cccc(Cl)c2)CC1)C(c1ccccc1)c1ccccc1`, in experiment [1], the Potency result was “inactive”.
Regarding `CCCC(=O)OC(=O)CCC`, the Potency in experiment [2], in experiment [3] and in experiment [4] was > 92 µM (inactive) each time. For the same compound, the Potency entry in experiment [5], in experiment [6], in experiment [7], in experiment [1], in [9] and in experiment [10] was “inactive” throughout. In addition, the Potency result in experiment [12], in experiment [13], in experiment [14], in experiment [15], in [16] and in experiment [19] was “inactive” each time. Also, the result in [8] and in [11] was inactive. Also, the max response in experiment [17] is -8.03% and -4.72%; in [18], 2.23% (inactive) and 15.8% (inactive); in [20], -4.88% (inactive) and -8.13% (inactive).
With `COc1ccc(C(=O)Nc2ccccc2)cc1[N+](=O)[O-]`, the Potency in [2] is > 92 µM (inactive); in experiment [3] it was > 92 µM (inactive); in experiment [4] it was > 92 µM (inactive); in [19] it was 37.6 µM (active). In addition, the Potency result in experiment [5], in experiment [6], in experiment [7], in experiment [9], in experiment [10] and in experiment [13] was “inactive” throughout. Also, the Potency entry in [14], in experiment [15] and in [16] was “inactive” throughout. For the same compound, the outcome in [8] and in [11] was inactive. The max response is -10.5% in experiment [17], -8.72% (inactive) in experiment [18] and -5.07% (inactive) in [20].
For the compound `O=C(O)C(=Cc1ccc(-c2ccccc2)cc1)C(=O)O`, the activity change, negative = inhibition in [1] is -41.1% [at 11.4 µM] (inactive).
Regarding `CCCCCCCCOc1ccc(C(=O)O)cc1`, the Potency in experiment [2], in experiment [3] and in [4] was > 92 µM (inactive) in each case. For the same compound, the Potency entry in experiment [5], in experiment [6], in experiment [7], in experiment [1], in experiment [9] and in experiment [10] was “inactive” in each case. For the same compound, the Potency entry in [12], in experiment [13], in experiment [14], in experiment [15], in experiment [16] and in experiment [19] was “inactive” throughout. For the same compound, the outcome in experiment [8] and in [11] was inactive. For the same compound, the figures for the max response in experiment [17], in [18] and in [20] were -3.84%, -6.4% (inactive) and 8.21% (inactive), respectively.
